Only some compounds are listed: those with a hit (about 2.4% of all), similar ones and a draw of the others.
D2 PAM-1 = positive allosteric modulators of human D2 dopamine receptor; P14416; HEK293 T-REx D2, calcium flux, EC20 dopamine potentiation; potentiation, % at 10 µM; 340,000 compounds, 0.34% hits; AID 485347;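 active means potentiation over 3 SD above the plate norm, cut at about 30% in these data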
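Using a no-wash calcium dye in inducible, force-coupled HEK293 Trex cells expressing D2, we tracked fluorescence each second for 180 s after compound, then for 180 s after EC20 dopamine to detect augmented signalling.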
D2 PAM-2 = human D2 receptor positive allosteric modulation | P14416 | DiscoveRx D2 beta-arrestin cells, luminescence, 90 min; 100% = 57 uM dopamine signal | potentiation, % (concentration not given with the values) | 360,000 compounds, 0.23% hits; in the data active means potentiation above about 50%; inconclusive means mostly about 30% to 49%
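PathHunter beta-arrestin assay in DiscoveRx D2 cells. Compounds were added with an EC20 of dopamine (50 nM final) for 90 min at 37 deg C. Luminescence was read 1 h after detection reagent, with 57 uM dopamine as the EC100 control.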
D2 antagonist = antagonizes the human D2 dopamine receptor; inhibition, % at 10 µM; HEK293 TREx D2 cells, calcium flux, dopamine EC80; AID 485344; P14416; 340,000 compounds, 2% hits; in the data active means inhibition above about 30%; inactive means below that, where a call was filed
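Cells plated overnight at 30 C with tetracycline; no-wash calcium dye, 30–90 min RT; 10 s baseline; compound pinned; 180 s read; EC80 dopamine added; another 180 s read.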
D2 ag-1 = agonists of human D2 dopamine receptor; P14416; HEK293 T-REx D2 cells, calcium flux agonist mode; activation, % at 2 µM; AID 485358; 340,000 compounds, 0.53% hits;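 active means activation over 3 SD above normal in the single-dose calcium agonist read, cut at about 30% in these data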
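In this primary screen, compounds producing a positive calcium signal within 180 s of addition to tetracycline-induced, force-coupled HEK293 Trex D2 cells are flagged; cells are dye-loaded with a no-wash calcium kit beforehand.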
D2 ag-2 = activates the human D2 dopamine receptor. P14416. activation, % (test concentration not listed). 360,000 compounds, 0.084% hits. DiscoveRx PathHunter D2 beta-arrestin, luminescence, 90 min; 100% = 57 uM dopamine signal. AID 624465; in the data active means activation above about 40%; inconclusive means between about 15% and that limit
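Agonist mode: compounds alone added to overnight-plated D2 PathHunter cells for 90 min at 37 C, with 57 uM final dopamine (EC100) defining full response. Beta-arrestin recruitment detected by chemiluminescent reagent, read after 1 h at ambient temperature.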
D3 arrestin ag = confirmation of human D3 dopamine receptor agonists, beta-arrestin; shares compounds with D2 ag-1; DiscoveRx D3 beta-arrestin cells, luminescence, 90 min; Potency, µM (top dose mostly 76.9 µM), most hits filed as activators; 2,300 compounds, 4% hits; further: nearly all actives have a fitted effect of over 70% in size
Target sequence (P35462 whole entry, looked up): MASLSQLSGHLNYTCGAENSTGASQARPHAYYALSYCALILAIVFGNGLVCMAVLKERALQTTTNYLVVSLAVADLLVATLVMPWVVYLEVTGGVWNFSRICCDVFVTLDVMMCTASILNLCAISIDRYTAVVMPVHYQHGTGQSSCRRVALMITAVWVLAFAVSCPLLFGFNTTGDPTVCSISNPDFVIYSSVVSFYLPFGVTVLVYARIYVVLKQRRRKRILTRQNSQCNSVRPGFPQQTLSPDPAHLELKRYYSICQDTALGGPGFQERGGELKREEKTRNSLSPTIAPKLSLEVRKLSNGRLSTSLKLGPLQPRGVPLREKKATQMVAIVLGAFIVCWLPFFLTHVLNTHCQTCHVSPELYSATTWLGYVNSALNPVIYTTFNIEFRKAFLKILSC
D2 ag-3 = activates human D2 dopamine receptor in D3 counterscreen; DiscoveRx PathHunter D2 beta-arrestin, luminescence, 90 min; response scale: percent relative to full dopamine signal; shares compounds with D2 ag-1; Potency, µM (highest dose often 76.9 µM), usual class: activators; 2,300 compounds, 5.9% hits; further: nearly all actives have a fitted effect of over 70% in size
Large screens that a line does not name were inactive (follow-up assays come after a bar, where shown); ! = repeats disagree. Unless noted, the call rests on the fitted dose curve; in most records, active means well fitted activation curve with a large enough effect; inconclusive means small, poorly fitted or top-dose-only effect; inactive means flat fitted curve, though single readings scatter.

COc1ccccc1N1CCN(CCC(=O)Nc2ccc3c(c2)OCO3)CC1	D2 antagonist 79.7, D2 ag-1 55.1 | D3 arrestin ag inactive | D2 ag-3 inactive
Cc1nc(SCc2ccccc2)c([N+](=O)[O-])[nH]1	none | D3 arrestin ag inactive | D2 ag-3 inactive
COc1cccc(-c2ncc3ccccc3c2CO)c1	none | D3 arrestin ag inactive | D2 ag-3 inactive
CCOC(=O)N1CCc2c(sc(NCc3sccc3C)c2C(=O)Nc2ccccc2OCC)C1	none (no result: D2 PAM-1, D2 PAM-2, D2 antagonist, D2 ag-2)
COc1ccc(C)cc1NC(=O)CSc1nc(=O)n(Cc2ccncc2)c2c1CCC2	none (no result: D2 PAM-2, D2 antagonist, D2 ag-2)
Cc1cc(NCc2ccc(F)cc2)nc2cc(Cl)ccc12	none | D3 arrestin ag inactive | D2 ag-3 inactive
O=C(COc1ccc2oc3c(c2c1)CCCC3)Nc1ccc(Br)cc1	none (no result: D2 PAM-2, D2 antagonist, D2 ag-2)
c1ccc(N2CCN(Cc3cnc(N4CCOCC4)s3)CC2)cc1	D2 antagonist 38.3, D2 ag-1 63.0 | D3 arrestin ag inactive | D2 ag-3 inconclusive
Cc1cc(C)nc(-n2ncc3c2CC(c2ccccc2)CC3=O)n1 (stereo not given)	D2 ag-1 48.4 | D3 arrestin ag inactive | D2 ag-3 inactive
O=C(Nc1ccc(C(=O)NCCCN2CCN(c3ccccc3)CC2)cc1)C1=CSCCO1	D2 antagonist 81, D2 ag-1 82, D2 ag-2 44 | D3 arrestin ag inactive | D2 ag-3 inconclusive
CC(NC(=O)CN1CCN(c2ccc(Cl)cc2)CC1)c1ccccc1 (stereo not given)	none
CCOc1cc(CN2CCN(C(=O)c3ccco3)CC2)ccc1OC	D2 PAM-2 63.4, D2 antagonist 74.3, D2 ag-1 98.9, D2 ag-2 inconclusive | D3 arrestin ag inactive | D2 ag-3 25.1µM
O=C(CN1C(=O)CC(c2ccccc2)Sc2ccccc21)Nc1cccc(Cl)c1 (stereo not given)	none (no result: D2 PAM-2, D2 antagonist, D2 ag-2)
CC(C)C(NS(=O)(=O)c1cccc2cccnc12)C(=O)Nc1ccc(OC(F)(F)F)cc1 (stereo not given)	none (no result: D2 PAM-2, D2 antagonist, D2 ag-2)
CC(OC(=O)Cc1ccc(Cl)cc1)C(=O)NC1CCCCC1C (stereo not given)	none | D3 arrestin ag inactive | D2 ag-3 inactive
O=S(=O)(c1cccs1)N1CCN(CC(O)COC2CCCc3ccccc32)CC1 (stereo not given)	none
O=C(C1=C(O)/C(=C/c2ccc(O)cc2)CCC1)C(F)(F)F	none | D3 arrestin ag inactive | D2 ag-3 inactive
COc1cccc(/C=C/C(=O)OCC(=O)NCCc2ccccc2)c1	D2 ag-1 46.5 | D3 arrestin ag inactive | D2 ag-3 inactive
O=C(NCCS(=O)(=O)N1CCN(c2ccccc2)CC1)c1ccccc1F	none | D3 arrestin ag inactive | D2 ag-3 inactive
CC(=O)c1ccc(S(=O)(=O)N2CCCC(N(C)CCc3ccccn3)C2)cc1 (stereo not given)	D2 ag-1 55 | D3 arrestin ag inactive | D2 ag-3 inactive
Cc1ccc(Cl)cc1NC(=O)c1ccc2nc(CCc3ccccc3)oc2c1	none (no result: D2 PAM-2, D2 antagonist, D2 ag-2)
CCc1ccc2c(CC(=O)NNC(=O)c3ccncc3)coc2c1	none | D3 arrestin ag inactive | D2 ag-3 inactive
Cc1cn2c(=O)c(C(=O)N3CCN(c4ccccc4)CC3)cnc2s1	none | D3 arrestin ag inactive | D2 ag-3 inactive
COc1ccccc1N1CCN(C2CCCN(Cc3ccccc3OCCO)C2)CC1 (stereo not given)	none
CCN(Cc1ccncc1)C(=O)c1ccccc1NS(=O)(=O)c1ccc(Br)cc1	none (no result: D2 antagonist, D2 ag-1) | D3 arrestin ag inactive | D2 ag-3 inactive
Nc1cc(=O)nc(SCC(=O)Nc2ccc(F)cc2)n1-c1ccc(Cl)cc1	none (no result: D2 PAM-2, D2 antagonist, D2 ag-2)
O=C(CCc1ccc(O)c(O)c1)NNC(=S)NCCc1ccccc1	D2 ag-1 46 | D3 arrestin ag inconclusive | D2 ag-3 inactive
C=CCN1CCc2nc(N)sc2CC1	D2 PAM-2 81, D2 antagonist 89, D2 ag-1 88, D2 ag-2 69 | D3 arrestin ag 0.089µM | D2 ag-3 0.045µM
COc1ccc(C(=O)CCN2CCN(c3ccccc3F)CC2)cc1	D2 antagonist 81.5 | D3 arrestin ag inactive | D2 ag-3 inactive
Cn1cncc1C#Cc1ccc2cc(CCO)oc(=O)c2c1	none | D3 arrestin ag inactive | D2 ag-3 inactive
Cc1cc(-c2ccc(C)c(S(=O)(=O)NCCCN3CCN(c4ccccc4)CC3)c2)on1	D2 antagonist 73.4, D2 ag-1 71.9 | D3 arrestin ag inconclusive | D2 ag-3 inconclusive
CCCN1C(=O)C2(c3ccccc31)c1c(oc3ccccc3c1=O)C(=O)N2CCCOC(C)C (stereo not given)	none (no result: D2 PAM-2, D2 antagonist, D2 ag-2)
COC(=O)c1ccc(NC(=O)CCN2CCN(c3ccccc3)CC2)cc1	D2 antagonist 50, D2 ag-1 54, D2 ag-2 inconclusive | D3 arrestin ag inconclusive | D2 ag-3 inconclusive
Nc1c(C(=O)CSc2n[nH]c(-c3ccccc3)n2)c(=O)[nH]c(=O)n1C1CC1	D2 ag-1 66, D2 ag-2 inconclusive | D3 arrestin ag inactive | D2 ag-3 inactive
C=CCSc1nc2sc(C)c(C)c2c(=O)n1CC=C	none
CCOc1cc(CNCCc2ccc(S(N)(=O)=O)cc2)ccc1OCc1ccc(Cl)cc1	D2 antagonist 65 | D3 arrestin ag inconclusive | D2 ag-3 inconclusive
FC(F)(F)c1ccccc1CN1CCCC(N2CCN(c3ccccc3)CC2)C1 (stereo not given)	D2 antagonist 78, D2 ag-1 62 | D3 arrestin ag inactive | D2 ag-3 inactive
COc1ccc2nc(/N=C(\N)NC(=O)C(C)(C)C)nc(C)c2c1	D2 antagonist 35.4 | D3 arrestin ag inactive | D2 ag-3 inactive
CCOc1ccc(N2CC(C(=O)NCCN3C(=O)S/C(=C\c4ccc(OC)cc4)C3=O)CC2=O)cc1 (stereo not given)	none
Cc1cccnc1NC1CCCCC1	none
Brc1ccc(NC2=Nc3ccccc3CC2)cc1	none
N#Cc1ccc(C2=CC(=O)C[C@H](c3ccc(F)cc3)C2)cc1	none | D3 arrestin ag inactive | D2 ag-3 inactive
COc1ccc(C2=CC(=O)C[C@H](c3ccc(OC)c(OC)c3)C2)cn1	none | D3 arrestin ag inactive | D2 ag-3 inactive
O=C(c1ccco1)N1CCN(Cc2ccc(F)cc2Cl)CC1	D2 antagonist 58, D2 ag-1 79, D2 ag-2 inconclusive | D3 arrestin ag inactive | D2 ag-3 inconclusive
CN1CCN(c2nc3c(S(=O)(=O)c4ccc(Br)cc4)nnn3c3ccsc23)CC1	none (no result: D2 PAM-2, D2 antagonist, D2 ag-2)
Cc1ccc(NS(=O)(=O)c2ccc3[nH]c4c(c3c2)CCCCC4)cc1	none (no result: D2 PAM-2, D2 antagonist, D2 ag-2)

From PubChem BioAssay
